Read-out in test [1]: Tissue Factor, F3 (gene 2152)
The experiment in a line: BSK_CASM3C_TissueFactor: BioMAP Diversity Plus: CASM3C Assay for Tissue Factor Biomarker Activity (AID 2283052).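 Note: cell surface tissue factor protein level read by ELISA.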 The conditions noted are these: primary human coronary artery smooth muscle cells; actives raise or lower the signal.

Read-out in test [2]: Interferon-gamma inducible Protein 10 (IP10), CXCL10 (gene 3627)
The experiment in a line: BSK_hDFCGF_IP10: BioMAP Diversity Plus: hDFCGF Assay for Interferon-gamma inducible Protein 10 (IP10) Biomarker Activity (AID 2283053). Particulars: primary human foreskin fibroblasts; actives raise or lower the signal. The method, boiled down: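 Human foreskin fibroblast primary cells (hDFCGF system) were dosed with chemical and assayed at 24 h; IP-10 measured by ELISA. Activity fitted bidirectionally relative to DMSO negative control as baseline.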

Read-out in test [3]: Urokinase-type plasminogen activator receptor (uPAR), PLAUR (gene 5329)
Put plainly: BSK_CASM3C_uPAR: BioMAP Diversity Plus: CASM3C Assay for Urokinase-type plasminogen activator receptor (uPAR) Biomarker Activity (AID 2283054).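 Note: cell-surface uPAR protein level quantified by ELISA.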 Particulars: primary human coronary artery smooth muscle cells; actives raise or lower the signal.

Read-out in test [4]: Vascular cell adhesion molecule 1 (VCAM1), VCAM1 (gene 7412)
Put plainly: BSK_CASM3C_VCAM1: BioMAP Diversity Plus: CASM3C Assay for Vascular cell adhesion molecule 1 (VCAM1) Biomarker Activity (AID 2283055).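 Note: VCAM-1 protein level quantified by ELISA on the cells.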 The conditions noted are these: primary human coronary artery smooth muscle cells; actives raise or lower the signal.

Read-out in test [5]: Collagen III, COL3A1 (gene 1281)
Put plainly: BSK_hDFCGF_CollagenIII: BioMAP Diversity Plus: hDFCGF Assay for Collagen III Biomarker Activity (AID 2283056). The conditions noted are these: primary human foreskin fibroblasts; actives raise or lower the signal. The method, boiled down: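 Human foreskin primary fibroblasts were exposed to test chemicals for 24 h, after which collagen III was quantified by ELISA. Activity was fitted bidirectionally against DMSO as negative control and baseline.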

Read-out in test [6]: Epidermal growth factor receptor (EGFR), EGFR (gene 1956)
Put plainly: BSK_hDFCGF_EGFR: BioMAP Diversity Plus: hDFCGF Assay for Epidermal growth factor receptor (EGFR) Biomarker Activity (AID 2283057). Particulars: primary human foreskin fibroblasts; actives raise or lower the signal. In short, it runs like this:
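Primary human foreskin fibroblasts were exposed to compound for 24 h, after which cell-surface EGFR was quantified by ELISA. Activity was fitted bidirectionally against the DMSO negative control as baseline.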

Read-out in test [7]: Interleukin-8 (IL8), CXCL8 (gene 3576)
Put plainly: BSK_hDFCGF_IL8: BioMAP Diversity Plus: hDFCGF Assay for Interleukin-8 (IL8) Biomarker Activity (AID 2283058). Particulars: primary human foreskin fibroblasts; actives raise or lower the signal. In short, it runs like this: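 hDFCGF human dermal fibroblasts; 24 h chemical exposure; IL-8 by ELISA; bidirectional curve fit vs DMSO baseline; gain or loss of signal scored.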

A short description of test [8]: BSK_hDFCGF_Proliferation: Cell Proliferation Assessment in the BioMAP Diversity Plus: hDFCGF Assay (AID 2283059).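 Note: curves fitted for both rise and fall of signal versus DMSO baseline.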 Particulars: primary human foreskin fibroblasts. The method, boiled down:
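Total protein read at 560 nm after 0.1% SRB staining of TCA-fixed human skin fibroblasts, […]. Activity is fitted in both directions relative to DMSO as baseline.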

Read-out in test [9]: Macrophage colony-stimulating factor (MCSF), CSF1 (gene 1435)
The experiment in a line: BSK_hDFCGF_MCSF: BioMAP Diversity Plus: hDFCGF Assay for Macrophage colony-stimulating factor (MCSF) Biomarker Activity (AID 2283060). Particulars: primary human foreskin fibroblasts; actives raise or lower the signal. In short, it runs like this:
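Human foreskin primary fibroblasts were treated with test chemical for 24 h, and M-CSF was then measured by ELISA. Data were fitted bidirectionally against DMSO as the negative control and activity baseline.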

Test [10] is described as follows: BSK_hDFCGF_SRB: Viability Assessment in the BioMAP Diversity Plus: hDFCGF Assay (AID 2283061).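 Note: cells exposed to compound for 24 h before the read.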 The conditions noted are these: primary human foreskin fibroblasts. In short, it runs like this: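 Human foreskin primary fibroblasts were treated with compound and assessed 24 h after dosing. Total protein was measured by sulforhodamine B staining (0.1% SRB after 10% TCA fixation, 560 nm read) as a cytotoxicity marker, with bidirectional fitting against DMSO baseline.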

Read-out in test [11]: TIMP metallopeptidase inhibitor 1 (TIMP1), TIMP1 (gene 7076)
Put plainly: BSK_hDFCGF_TIMP1: BioMAP Diversity Plus: hDFCGF Assay for TIMP metallopeptidase inhibitor 1 (TIMP1) Biomarker Activity (AID 2283062). Particulars: primary human foreskin fibroblasts; actives raise or lower the signal. The method, boiled down: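 Primary human foreskin fibroblasts in the hDFCGF system were dosed with compound for 24 h, then TIMP-1 was measured by ELISA. Activity was fitted bidirectionally relative to DMSO control; parallel SRB staining assessed cytotoxicity.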

Read-out in test [12]: Monokine induced gamma interferon (MIG), CXCL9 (gene 4283)
Put plainly: BSK_hDFCGF_MIG: BioMAP Diversity Plus: hDFCGF Assay for Monokine induced gamma interferon (MIG) Biomarker Activity (AID 2283063). Particulars: primary human foreskin fibroblasts; actives raise or lower the signal. In short, it runs like this:
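ELISA read-out of MIG from primary human dermal fibroblasts 24 h post-dosing. Gain or loss of signal fitted bidirectionally, DMSO as baseline.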

Read-out in test [13]: Matrix Metallopeptidase 1 (MMP1), MMP1 (gene 4312)
The experiment in a line: BSK_hDFCGF_MMP1: BioMAP Diversity Plus: hDFCGF Assay for Matrix Metallopeptidase 1 (MMP1) Biomarker Activity (AID 2283064). Particulars: primary human foreskin fibroblasts; actives raise or lower the signal. In short, it runs like this: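 hDFCGF primary fibroblasts (human foreskin); chemical added; 24 h; MMP1 by ELISA; bidirectional fit vs DMSO.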

Read-out in test [14]: Vascular cell adhesion molecule 1 (VCAM1), VCAM1 (gene 7412)
The experiment in a line: BSK_hDFCGF_VCAM1: BioMAP Diversity Plus: hDFCGF Assay for Vascular cell adhesion molecule 1 (VCAM1) Biomarker Activity (AID 2283065).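 For AC50: VCAM-1 protein level quantified by ELISA after 24 h chemical exposure.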 The conditions noted are these: primary human foreskin fibroblasts; actives raise or lower the signal. In short, it runs like this:
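Primary human foreskin fibroblasts (hDFCGF system) were dosed with chemical and VCAM-1 was measured by ELISA 24 h later. Bidirectional curve fitting used DMSO as negative control and activity baseline.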

Read-out in test [15]: Plasminogen activator inhibitor-1 (PAI1), SERPINE1 (gene 5054)
The experiment in a line: BSK_hDFCGF_PAI1: BioMAP Diversity Plus: hDFCGF Assay for Plasminogen activator inhibitor-1 (PAI1) Biomarker Activity (AID 2283066). Particulars: primary human foreskin fibroblasts; actives raise or lower the signal. In short, it runs like this:
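Human foreskin fibroblasts in the hDFCGF system were dosed with compound for 24 h; PAI-1 was quantified by ELISA. Bidirectional curve fitting used DMSO as negative control and baseline.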

Read-out in test [16]: Intercellular Adhesion Molecule 1 (ICAM1), ICAM1 (gene 3383)
The experiment in a line: BSK_KF3CT_ICAM1: BioMAP Diversity Plus: KF3CT Assay for Intercellular Adhesion Molecule 1 (ICAM1) Biomarker Activity (AID 2283067). The conditions noted are these: primary human keratinocytes with fibroblasts; actives raise or lower the signal. The method, boiled down:
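Human keratinocyte plus foreskin fibroblast primary co-culture was exposed to chemical for 24 h. ICAM-1 was then quantified by ELISA, and the data were fit bidirectionally against DMSO as the negative control and baseline.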

Read-out in test [17]: Interferon-gamma inducible Protein 10 (IP10), CXCL10 (gene 3627)
Put plainly: BSK_KF3CT_IP10: BioMAP Diversity Plus: KF3CT Assay for Interferon-gamma inducible Protein 10 (IP10) Biomarker Activity (AID 2283068). The conditions noted are these: primary human keratinocytes with fibroblasts; actives raise or lower the signal. In short, it runs like this: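 Human keratinocyte plus foreskin fibroblast primary co-culture exposed to test chemical for 24 h; IP-10 measured by ELISA. Concentration-response fitted bidirectionally against DMSO control as baseline.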

Test [18] in a line: BSK_KF3CT_SRB: Viability Assessment in the BioMAP Diversity Plus: KF3CT Assay (AID 2283069).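 Note: fitted for both signal gain and loss against DMSO baseline.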 The conditions noted are these: primary human keratinocytes with fibroblasts. In short, it runs like this: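 Keratinocytes co-cultured with foreskin fibroblasts (human primary); chemical added, 24 h; fix 10% TCA, stain 0.1% SRB, A560. Bidirectional fit vs DMSO.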
Read-out in test [19]: Interleukin-1 alpha (IL1a), IL1A (gene 3552)
The experiment in a line: BSK_KF3CT_IL1a: BioMAP Diversity Plus: KF3CT Assay for Interleukin-1 alpha (IL1a) Biomarker Activity (AID 2283070). Particulars: primary human keratinocytes with fibroblasts; actives raise or lower the signal. The method, boiled down:
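Chemicals were dosed onto co-cultured human keratinocytes and foreskin fibroblasts, IL-1a was quantified by ELISA at 24 h, and activity was fitted in both directions relative to DMSO controls.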

Read-out in test [20]: TIMP metallopeptidase inhibitor 2 (TIMP2), TIMP2 (gene 7077)
Put plainly: BSK_KF3CT_TIMP2: BioMAP Diversity Plus: KF3CT Assay for TIMP metallopeptidase inhibitor 2 (TIMP2) Biomarker Activity (AID 2283071). Particulars: primary human keratinocytes with fibroblasts; actives raise or lower the signal. The method, boiled down: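 Human primary keratinocyte/foreskin fibroblast co-culture dosed with chemical and sampled at 24 h. TIMP-2 levels quantified by ELISA; bidirectional fitting against DMSO negative control as baseline.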

Active and inactive are the calls of the source. Rule for the calls: active = hit-call score of the fitted dose curve at least 0.9, where 1 is the maximum; inactive = score below 0.9.

Here are results for 5 compounds from PubChem BioAssay (EPA / NIEHS).

What is called AC50 is the midpoint of the concentration-response curve, whichever way the signal moves.

For the compound `CCCCCCCCn1sccc1=O`, the AC50 in test [1] is 14.2 µM (active); in test [2] it was 0.626 µM (active); in [3], 11.5 µM (active); in test [4], 9.3 µM (active); in [5], 2.42 µM (active); in [7], 1.62 µM (active). Besides, the AC50 in test [8] is 0.405 µM (active); in test [9], 1.07 µM (active); in test [10] it was 1.73 µM (active); in test [11], 2.09 µM (active); in [12], 0.949 µM (active); in test [13], 1.43 µM (active). In addition, the AC50 in test [14] was 1.09 µM (active); in test [15] it was 1.4 µM (active); in test [16], 9.79 µM (active); in test [17] it was 8.03 µM (active); in test [18], 6.74 µM (active); in test [19], 9.05 µM (active). In addition, the AC50 in test [20] was 11.2 µM (active). The result in [6] was inactive.

In the case of `Cc1ccc(N)cc1`, the result in test [1], in test [2], in [3], in test [4], in test [5] and in test [6] was inactive. The result in [7], in [8], in test [9], in [10], in test [11] and in test [12] was inactive. The result in test [13], in [14], in test [15], in test [16], in [17] and in test [18] was inactive. For the same compound, the result in test [19] and in test [20] was inactive.

Turning to `O=P(OCCCl)(OCCCl)OCCCl`, the outcome in test [1], in test [2], in test [3], in test [4], in test [5] and in [6] was inactive. Further, the outcome in test [7], in test [8], in test [9], in [10], in [11] and in test [12] was inactive. The outcome in test [13], in test [14], in [15], in [16], in test [17] and in [18] was inactive. Further, the result in [19] and in test [20] was inactive.

Regarding `[Cl-].[Cl-].[Hg+2]`, the AC50 in [1] is 32.6 µM (active); in [2], 11.5 µM (active); in [3], 34.4 µM (active); in test [4], 26.5 µM (active); in test [5], 11.6 µM (active); in test [7], 13.6 µM (active). Also, the AC50 in test [8] was 4.83 µM (active); in [9], 10.7 µM (active); in [10], 12.1 µM (active); in [11], 13.5 µM (active); in test [12] it was 8.14 µM (active); in [13], 11.8 µM (active). Moreover, the AC50 in [14] was 7.96 µM (active); in test [15], 12.2 µM (active); in [16] it was 20.8 µM (active); in test [17] it was 12.8 µM (active); in [18], 13.2 µM (active); in test [19], 30.4 µM (active). Besides, the AC50 in test [20] was 29.2 µM (active). Further, in [6], the outcome was inactive.

As for `Clc1ccc(Cl)c(Cl)c1`, the result in test [1], in [2], in [3], in test [4], in [5] and in test [6] was inactive. Also, the result in test [7], in [8], in [9], in [10], in test [11] and in test [12] was inactive. The outcome in test [13], in [14], in test [15], in test [16], in test [17] and in test [18] was inactive. For the same compound, the outcome in [19] and in [20] was inactive.
